# From PubChem BioAssay (Tox21)
# Inconclusive results are not listed. A number with no mark means an inactive call. Calls of active or inactive are those of the source. Calls follow the shape of the full dose curve.
# Experiment: qHTS assay for small molecules that induce genotoxicity in human embryonic kidney cells expressing luciferase-tagged ATAD5 - cell viability (AID 651634); also: nearly all actives have a fitted effect of over 25% in size
# Conditions: HEK293T ATAD5-luc cells viability, CellTiter-Fluor, 15.5 h; series mostly up to 83.3 µM; activity, negative = cytotoxicity: at the top concentration
# Source text: National Center for Advancing Translational Sciences [NCATS]
# NIH Chemical Genomics Center [NCGC]
# U.S. Environmental Protection Agency [EPA]
# National Institutes of Environmental Health Sciences [NIEHS]
# National Toxicology Program [NTP]
# U.S. Food and Drug Administration [FDA]
# Enhanced Level of Genome Instability Gene 1 (ELG1; human ATAD5) protein levels increase in response to various types of DNA damage. Using a luciferase reporter-gene tagged with ElG1, a cell-based assay [developed by Kyungjae Myung, NHGRI, NIH] was used to measure the induction of ATAD5 in human embryonic kidney cells (HEK293T). So, increase in luciferase activity can be used to identify the compounds that cause genetic stress. In addition to genotoxicity, these cells were also used to test for cytotoxicity by measuring the protease activity within live cells.
# Tox21 Assay Protocol Summary:
# For cytotoxicity screening, 2,000 cells in 5 uL/well were dispensed into white, solid-bottom 1536-well plates using a Multidrop Combi (Thermo Scientific) dispenser. Following transfer of 23 nL compound or DMSO vehicle by a pin tool, the plates were incubated 15.5 hr at 37C and 5% CO2. 1 ul CellTiter-Fluor reagent (Promega, Madison, WI) was then added to each plate and following 30 min incubation at 37C, fluorescence intensity was quantified on a ViewLux CCD-based plate reader.
# % is scaled to controls: 0 for no effect and ±100 for the full control effect; potency is read from the fitted curve at half-maximal effect.
SMILES,"activity, negative = cytotoxicity",Potency
NC1=NC(=O)C(c2ccccc2)O1 (stereo not given),16.8%,
O=c1oc2ccccc2c(O)c1C1CCCc2ccccc21 (stereo not given),-1.93%,
CC1CCC(=O)O1 (stereo not given),8.23%,
CCN(Cc1ccc(Cl)nc1)/C(=C/[N+](=O)[O-])NC,12%,
O=C(Oc1ccc(Br)cc1)N1CCN2CCC1CC2,18.8%,
CCCCCCI,25%,
CN(C)CCc1ccc(O)cc1,17.4%,
Cc1coc2c1CCC(C)C2 (stereo not given),-6.82% [at 95.3 µM],
CC1(C(=O)Nc2ccc(O)c(Cl)c2Cl)CCCCC1,13.6%,
N#CC(O)c1ccccc1 (stereo not given),16.8%,
O=C1CN=C(c2ccccc2)c2cc([N+](=O)[O-])ccc2N1,-14.7%,
c1cc2c(c(N3CCNCC3)c1)OCCO2,6.66%,
CC(C)COP(=O)(OCC(C)C)OCC(C)C,-12.9%,
COP(=S)(OC)Oc1c(Cl)cc(C)cc1Cl,21%,
ClCC(Cl)Cl,16.5% [at 95.3 µM],
OCCSCSCCO,14.4%,
CCS(=O)(=O)C(C)(C)S(=O)(=O)CC,10.2%,
CCSC(=O)N(CC)C1CCCCC1,7.23%,
C=CC1CC=CCC1 (stereo not given),11.2%,
Nc1n[nH]c(N)n1,5.98% [at 95.3 µM],

SMILES,"activity, negative = cytotoxicity",Potency
CN1CCN(C(=O)O[C@H]2c3nccnc3C(=O)N2c2ccc(Cl)cn2)CC1,-8.44%,
CCC(Cl)[N+](=O)[O-] (stereo not given),1.91% [at 95.3 µM],
ClC(Cl)C(Cl)Cl,12.4% [at 95.3 µM],
CC(Cl)(Cl)[N+](=O)[O-],3.71%,
COCC(=O)N(c1c(C)cccc1C)N1CCOC1=O,12.7%,
CCOP(=O)(N=C1SCCS1)OCC,3.25%,
Nc1c(Br)cc([N+](=O)[O-])cc1[N+](=O)[O-],,49.1 µM (active)
CCOc1nc(C(Cl)(Cl)Cl)ns1,4.67%,
CC(=O)[C@H]1CC[C@H]2[C@@H]3CC[C@H]4C[C@H](O)CC[C@]4(C)[C@H]3C(=O)C[C@]12C,6.99%,
COc1cc(OC)nc(NC(=O)NS(=O)(=O)c2ncccc2OCC(F)(F)F)n1,15.6%,
ClCCOCOCCCl,20.6% [at 95.3 µM],
OC(Cn1cncn1)(c1ccc(F)cc1)c1ccccc1F (stereo not given),12.8%,
N#Cc1ccncc1,28% [at 95.3 µM],
O=NN1CCCCC1,5.94%,
N#CCNCC#N,-17%,
ClC(Cl)Br,-12.3% [at 95.3 µM],
CCOC(=O)CP(=O)(OCC)OCC,18.3%,
Cc1nc(N)nc(N)n1,14.1% [at 95.3 µM],
N#CCBr,-7.89% [at 95.3 µM],
CC(C=O)Cc1ccc2c(c1)OCO2 (stereo not given),12.1%,
